“And” between values parts separate entries of the source, which are not always exact repeats. Equal entries are not always repeated. Records with an inconclusive call do not appear. More than one record can exist for a structure, and the calls need not agree. The source made the active and inactive calls. Unless noted, calls come from the whole dose curve; as a rule, active = well fitted curve in either direction with a large enough effect (not every such curve was filed as active); inconclusive = small, poorly fitted or top-dose-only effect, or another doubt; inactive = flat fitted curve, though single readings scatter.

The results in this text go back to PubChem BioAssay (NCATS).

The nature of test [1]: NFAT Signaling Pathway (AID 444).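 Note: carbachol stimulus at about its EC50 of 1 µM final; % is set by controls: 0 for no effect and ±100 for the full control effect.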 To be noted: Jurkat NFAT-bla M1, carbachol, beta-lactamase ratio, 5 h. The gist of the method: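 Jurkat cells with NFAT-driven β-lactamase reporter and co-expressed M1 receptor, stimulated with carbachol (final 1 uM, ~EC50), compound titration, 5 h at 37 °C. CCF4 loaded 1 h at RT; 460/530 nm ratio gave %activity and AC50.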
Test [2] can be described thus: AP1 Signaling Pathway (AID 357).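 Note: ME-180 reporter cells stimulated with EGF at its EC50 level; % is set by controls: 0 for no effect and ±100 for the full control effect.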 To be noted: ME-180 (cervical carcinoma) AP-1-bla reporter, EGF-induced, beta-lactamase ratio, 5 h. The method in brief:
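Read-out was the 460nm/530nm emission ratio (excitation 405nm) after CCF4 loading for 2.5 hours at room temperature. Cells carried an AP-1-driven beta-lactamase reporter, were stimulated with EC50 EGF plus compound for 5 hours, and AC50 values came from titrations.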

Test [3] concerns the target Cytochrome P450 1A2 (Homo sapiens) (UniProt P05177). Kind of test: p450-cyp1a2 (AID 410; calls by dose curve; note: potency is the fitted concentration of half-maximal effect;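 for activity change, negative = inhibition: -100% = full effect of reference inhibitor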). To be noted: recombinant CYP1A2, luciferin-ME demethylation, luminescence; series mostly up to 57 µM. The gist of the method:
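Inhibition was calculated relative to 57 uM furafylline (full inhibition). The reaction used human CYP1A2 at 20nM with Luciferin-ME at its Km, 100uM, driven by an NADPH-regenerating system for 60 min at room temperature.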

Test [4] can be described thus: Cell Viability - BJ (AID 421; calls by dose curve;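 note: potency is the fitted concentration of half-maximal effect; cells exposed to compound for 40 hours at 37 °C before readout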). To be noted: BJ fibroblast viability, qHTS. The method in brief:
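Cytotoxicity as drop in intracellular ATP (CellTiter-Glo, 20 min RT) after 40 hr compound exposure of BJ fibroblasts at 37 °C. Titrations scaled between DMSO and 100 uM tamoxifen, Hill-fitted for AC50.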
A general note: qHTS replaces the single test concentration by a dilution series.

Test [5] is described as follows: Cell Viability - Jurkat (AID 426;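 active = dose-dependent loss of cell ATP signal giving a full or clear fitted curve, ranked by lower potency value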; note: potency is the fitted concentration of half-maximal effect). To be noted: qHTS. The method in brief: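 Seed 5000 Jurkat E6-1 cells/well; add compound; incubate 40 hr at 37 °C; add CellTiter-Glo; wait 20 min at room temperature; read luminescence. Fit concentration-response with Hill equation for AC50.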
The nature of test [6]: Cell Viability - Hek293 (AID 427;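 active = compounds whose dose-response curve shows a full or clear partial loss of cell viability, called from curve shape rather than a numeric limit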;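 note: potency is the fitted concentration of half-maximal effect; cells exposed to compound for 40 hours at 37 °C before reading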). The settings on record: qHTS. The gist of the method: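 Luminescent ATP content (CellTiter-Glo, 20 min at room temperature) was measured after a 40 hr, 37 °C compound exposure of HEK293 cells. AC50 values came from Hill-equation fits of qHTS concentration-response data normalized to DMSO and 100 uM tamoxifen.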
Test [7] can be described thus: Cell Viability - HepG2 (AID 433; calls by dose curve;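 note: potency is the fitted concentration of half-maximal effect; potency for ATP loss meaning cytotoxicity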). The settings on record: qHTS. The method in brief:
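Read-out is luciferase-based quantitation of cellular ATP as a measure of viable HepG2 cells after 40 h treatment at 37 °C. Signal decrease is scaled between DMSO-only and 100 uM tamoxifen controls, with AC50 fitted by the Hill equation.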

The nature of test [8]: Cell Viability - MRC5 (AID 434; calls by dose curve;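 note: potency is the fitted concentration of half-maximal effect; potency reflects cytotoxicity seen as loss of intracellular ATP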). The settings on record: MRC5 lung fibroblast viability, qHTS. The method in brief: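 MRC5 normal human lung fibroblasts, 1500 cells/well, exposed to compound for 40 hr at 37 C. Cellular ATP was read by CellTiter-Glo luminescence; data normalized to DMSO and 100 uM tamoxifen, with AC50 from Hill fits.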
The nature of test [9]: Cell Viability - SK-N-SH (AID 435; calls by dose curve;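 note: potency is the fitted concentration of half-maximal effect; compound exposure lasted 40 h at 37 °C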). To be noted: SK-N-SH neuroblastoma cell viability qHTS. The gist of the method:
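Luminescent ATP signal served as the viability read-out after 40 hours of compound treatment of human neuroblastoma SK-N-SH cells. Concentration-response data, scaled between DMSO and 100 uM tamoxifen, gave AC50 values by standard Hill modeling.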

The mark [10] stands for this setting: at 38 µM (top of the series) unless noted.

Cytochrome P450 1A2 (Homo sapiens), sequence (P05177 whole entry, looked up): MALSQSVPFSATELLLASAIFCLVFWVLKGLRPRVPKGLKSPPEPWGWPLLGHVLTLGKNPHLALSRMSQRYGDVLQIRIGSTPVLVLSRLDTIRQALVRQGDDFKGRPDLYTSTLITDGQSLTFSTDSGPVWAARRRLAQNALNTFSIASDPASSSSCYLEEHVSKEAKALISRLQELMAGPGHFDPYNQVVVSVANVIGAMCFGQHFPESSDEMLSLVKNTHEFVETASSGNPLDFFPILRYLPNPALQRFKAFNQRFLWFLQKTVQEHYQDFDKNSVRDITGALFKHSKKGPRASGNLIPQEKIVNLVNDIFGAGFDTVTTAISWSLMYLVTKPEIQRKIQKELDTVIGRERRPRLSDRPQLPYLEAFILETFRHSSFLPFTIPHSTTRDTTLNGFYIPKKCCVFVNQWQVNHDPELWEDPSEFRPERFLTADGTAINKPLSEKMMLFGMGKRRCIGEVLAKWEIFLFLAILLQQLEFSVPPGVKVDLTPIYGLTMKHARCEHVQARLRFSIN

Turning to `NCCSSCCN`, the activity change, negative = inhibition in test [1] (at 7.69 µM (top of the series)) is 0.926% (inactive).

For the compound `O=C(O)CC[C@@H](C(=O)O)N1C(=O)c2ccccc2C1=O`, the activity change, negative = inhibition in [1] (at 7.69 µM (top of the series)) was 15.2% (inactive).

As for `CC(C)Cc1ccc([C@H](C)C(=O)O)cc1`, the activity change, negative = inhibition in test [1] (at 17.2 µM (top of the series)) is -2.57% (inactive).

With `O=c1[nH]c2cc(Cl)c(Cl)cc2[nH]c1=O`, the activity change, negative = inhibition in test [2] (at 38 µM (top of the series)) is -8.09% (inactive); in test [1] (setting [10]), 4.68% (inactive).

With `CN1CCc2cc(NC(=O)Nc3cccnc3)ccc21`, the activity change, negative = inhibition in test [2] (at 38 µM (top of the series)) was -1.43% (inactive); in test [1] (setting [10]) it was 4.73% (inactive). Moreover, the Potency in test [3] was 0.0794 µM (active).

In the case of `NCCCS(=O)(=O)O`, the activity change, negative = inhibition was -1.95% (inactive) in test [2] (at 38 µM (top of the series)) and 29% (inactive) in [1] (setting [10]). The Potency result in [3] was “inactive”.

In the case of `N[C@H](CCCP(=O)(O)O)C(=O)O`, the values for the activity change, negative = inhibition in test [2] (at 38 µM (top of the series)) and in [1] (setting [10]) were -8.4% (inactive) and -6.29% (inactive), respectively. Besides, in [3], the Potency entry was “inactive and 31.6 µM (active) and 25.1 µM (active)”.

Turning to `C[N+]1(C)CCC(OC(=O)C(c2ccccc2)c2ccccc2)CC1`, the activity change, negative = inhibition in test [2] (at 38 µM (top of the series)) is 10.3% (inactive); in test [1] (setting [10]), -75% (active). The Potency in test [3] is 10 µM (active) and inactive.

Take `CCCCN1CCC(n2c(=O)[nH]c3ccccc32)CC1`: the activity change, negative = inhibition in test [2] (at 38 µM (top of the series)) is -4.94% (inactive); in [1] (setting [10]) it was 4.7% (inactive). The Potency entry in test [3] is “inactive”.

For the compound `COc1cc(OC)c(/C=C2/C(=O)Nc3ccccc32)c(OC)c1`, the activity change, negative = inhibition was -28.2% (inactive) in test [2] (at 38 µM (top of the series)) and -8.19% (inactive) in [1] (setting [10]). In addition, the Potency in test [3] is 0.501 µM (active).

On to `O=c1[nH]c2cc(C(F)(F)F)ccc2n1-c1cc(C(F)(F)F)ccc1O`, for which the activity change, negative = inhibition in [2] (at 38 µM (top of the series)) was -14.9% (inactive); in [1] (setting [10]), 7.55% (inactive).

As to `O=C1NC(O)=NC1(c1ccccc1)c1ccccc1`, the figures for the activity change, negative = inhibition in test [2] (at 38 µM (top of the series)) and in test [1] (setting [10]) were 1.51% (inactive) and -13.5% (inactive), respectively. For the same compound, in test [3], the Potency result was “inactive”.

Consider `Nc1cc(-c2ccncc2)c[nH]c1=O`, for which the activity change, negative = inhibition is -9.46% (inactive) in test [2] (at 17.2 µM (top of the series)) and -1.83% [at 17.2 µM] (inactive) in test [1] (setting [10]). Besides, the Potency in test [3] was 15.8 µM (active).

As for `O=C(Nc1cccc(C(=O)Nc2ccc(S(=O)(=O)O)c3cc(S(=O)(=O)O)cc(S(=O)(=O)O)c23)c1)Nc1cccc(C(=O)Nc2ccc(S(=O)(=O)O)c3cc(S(=O)(=O)O)cc(S(=O)(=O)O)c23)c1`, the activity change, negative = inhibition in [2] (at 38 µM (top of the series)) was -2.72% (inactive); in test [1] (setting [10]) it was 4.75% (inactive). Also, the Potency entry in test [3] was “inactive”.

With `NCCCCCCCCCCN`, the activity change, negative = inhibition is 4.16% (inactive) in [2] (at 38 µM (top of the series)) and 0.00398% (inactive) in test [1] (setting [10]). In addition, the Potency entry in test [3] is “inactive”.

Turning to `N#C/C(=C\c1ccc(O)c(O)c1)C(=O)NCc1ccccc1`, the activity change, negative = inhibition is -8.08% (inactive) in test [2] (at 38 µM (top of the series)) and -14.7% (inactive) in test [1] (setting [10]). The Potency in test [3] is 12.6 µM (active) and 7.94 µM (active).

For `O=C(O)c1cc(=O)c2c(Cl)cc(Cl)cc2[nH]1`, the activity change, negative = inhibition in [2] (at 38 µM (top of the series)) is -8.48% (inactive); in [1] (setting [10]), 0.544% (inactive). For the same compound, the Potency entry in [3] was “inactive”.

Consider `O=c1[nH]c2cc([N+](=O)[O-])c([N+](=O)[O-])cc2[nH]c1=O`, for which the activity change, negative = inhibition in test [2] (at 38 µM (top of the series)) was -3.93% (inactive); in test [1] (setting [10]) it was 4.52% (inactive). Moreover, the Potency result in test [3] was “inactive”.

`CN(C)C(N)=NCCC[C@H](N)C(=O)O`: the activity change, negative = inhibition in test [2] (at 38 µM (top of the series)) was 3.1% (inactive); in [1] (setting [10]), -0.969% (inactive). The Potency entry in test [3] was “inactive”.

For `C=C[C@H]1CN2CC[C@@H]1C[C@@H]2[C@@H](O)c1ccnc2ccc(OC)cc12`, the activity change, negative = inhibition in test [2] (at 38 µM (top of the series)) is 0.0731% (inactive) and 9.28% (inactive); in [1] (setting [10]) it was -6.92% (inactive) and -0.71% (inactive). In addition, the Potency entry in [3] is “inactive”.

Turning to `OC[C@H]1O[C@@H](n2cnc3c(NC4CCCC4)ncnc32)[C@H](O)[C@@H]1O`, the activity change, negative = inhibition was 4.32% (inactive) in test [2] (at 17.2 µM (top of the series)) and 7.15% [at 17.2 µM] (inactive) in test [1] (setting [10]).

For `COc1cc2c(CCNC(C)=O)c[nH]c2cc1Cl`, the activity change, negative = inhibition in test [2] (at 38 µM (top of the series)) was -0.206% (inactive); in [1] (setting [10]) it was -9.13% (inactive). The Potency in test [3] is 1 µM (active) and 126 nM (active).

With `COc1cccc(C(=O)NCCN2CCN(c3ccc(Cl)cc3)CC2)c1`, the results for the activity change, negative = inhibition in [2] (at 38 µM (top of the series)) and in test [1] (setting [10]) were -7.5% (inactive) and 2.58% (inactive), respectively. In addition, the Potency in test [3] was 12.6 µM (active).

On to `COc1ccccc1N1CCN(CCN(C(=O)c2ccc(I)cc2)c2ccccn2)CC1`, for which the figures for the activity change, negative = inhibition in test [2] (at 38 µM (top of the series)) and in [1] (setting [10]) were -13.6% (inactive) and -16.4% (inactive), respectively.

Take `c1ccc(-c2ccccn2)nc1`: the values for the activity change, negative = inhibition in [2] (at 38 µM (top of the series)) and in test [1] (setting [10]) were 11.7% (inactive) and -2.98% (inactive), respectively. The Potency in test [3] is 25.1 µM (active).

On to `CC(=O)SCC[N+](C)(C)C`, for which the activity change, negative = inhibition was 9.91% (inactive) in test [2] (at 38 µM (top of the series)) and 9.71% (inactive) in test [1] (setting [10]). Moreover, the Potency entry in test [3] is “inactive”.

As to `Cc1ccc(O)c(N=Nc2ccccc2)n1`, the activity change, negative = inhibition is 17.2% (inactive) in test [2] (at 38 µM (top of the series)) and -10.8% (inactive) in [1] (setting [10]). Also, the Potency in test [3] was 794 nM (active) and 158 nM (active).

`NO`: the figures for the activity change, negative = inhibition in test [2] (at 38 µM (top of the series)) and in test [1] (setting [10]) were 6.61% (inactive) and -5.23% (inactive), respectively. Also, the Potency entry in test [3] is “inactive”.

With `CC1(C)S[C@@H]2[C@H](NC(=O)[C@H](N)c3ccccc3)C(=O)N2[C@H]1C(=O)O`, the activity change, negative = inhibition in test [2] (at 17.2 µM (top of the series)) is 6.1% (inactive); in [1] (setting [10]) it was 3.92% [at 17.2 µM] (inactive). The Potency in test [4], in test [5], in test [6], in [7], in test [8] and in test [9] was > 92 µM (inactive) throughout.
